Assay results: PubChem BioAssay (Tox21)
Results filed as inconclusive are left out. Active and inactive are the calls of the source. Unless noted, the call rests on the fitted dose curve; in most records, active means well fitted activation curve with a large enough effect in the repeat runs; inconclusive means weak or mixed curves; inactive means no such curve, though single readings can be large or run the other way.

Experiment: qHTS assay for small molecule agonists of the p53 signaling pathway (AID 651631; calls by dose curve)
Details: HCT-116 p53RE-bla reporter, beta-lactamase FRET ratio, 16 h; series mostly up to 73.3 µM; activation: at the top concentration
In short: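 HCT-116 cells carrying a stable p53 response element–beta-lactamase reporter were plated, rested 5 h at 37 °C, then exposed to compound in DMSO for 16 h at 37 °C; reporter activity was read as FRET substrate fluorescence after 2 h at room temperature.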
Further: nearly all actives have a fitted effect of over 15% in size.
On the % scale 0 is the no-effect control and ±100 the full control effect.

SMILES	activation
COC(=O)c1c(C)cc(O)c(C)c1O	-1.4% (inactive)
CCCCCCCCCCCCCCCC(=O)OC	-2.08% [at 34.7 µM] (inactive)
CC(C)(O)CCCC1=CCC(C=O)CC1 (centres undefined)	4.87% [at 95.1 µM] (inactive)
C=CCN1CCc2nc(N)sc2CC1	-3.56% (inactive)
O=C(O)CCC(=O)Nc1ccc(S(=O)(=O)Nc2nccs2)cc1	-5.43% [at 34.7 µM] (inactive)
CCOC(=O)CC	-2.81% (inactive)
CN(C)CCc1c[nH]c2ccc(C[C@H]3COC(=O)N3)cc12	-2.29% (inactive)
O=C(O)COc1ccc2ccccc2c1	-1.64% (inactive)
CCCCCCCCCCCCCCCC/C=C/C1CC(=O)OC1=O (centres undefined)	-4.09% (inactive)

Experiment: qHTS assay for small molecules that induce genotoxicity in human embryonic kidney cells expressing luciferase-tagged ATAD5 (AID 651632); further: potency means the concentration at half of the fitted maximal effect
Details: HEK293T ATAD5-luciferase induction, 16 h; series mostly up to 83.3 µM; activation: at the top concentration
In short: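 HEK293T cells carrying a luciferase reporter tagged to ATAD5 were exposed to compound or DMSO vehicle for 16 hr at 37C, 5% CO2. Amplite was added, and after 30 min at room temperature luciferase activity was read as a marker of ATAD5 induction.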

SMILES	activation	Potency
CC(=O)SCC(CC(=O)c1ccc(C)cc1)C(=O)O (centres undefined)	1.8% (inactive)	
CCCCCCC(=O)c1ccccc1	3.88% (inactive)	
CC(=O)c1ccc2ccc3ccccc3c2c1	4.1% (inactive)	
CC(=O)OCC(=O)[C@@]1(O)CC[C@H]2[C@@H]3CCC4=CC(=O)C=C[C@]4(C)[C@H]3[C@@H](O)C[C@@]21C	8.5% (inactive)	
CCCCCCCCS(=O)(=O)O	2.69% [at 95.3 µM] (inactive)	
COc1cc(NS(=O)(=O)c2ccc(N)cc2)ncn1	-1.03% [at 39.1 µM] (inactive)	
O=S(=O)(O)c1cc(I)c(O)c2ncccc12	3.31% (inactive)	
C[C@H]1COc2c(C3(N)CC3)c(F)cc3c(=O)c(C(=O)O)cn1c23	0.688% (inactive)	
O=Cc1ccccc1S(=O)(=O)O	3.13% (inactive)	
CC[C@@]1(c2ccccc2)NC(=O)N(C)C1=O	-2.01% (inactive)	
c1cc2ccc3ccc4ccc5cccc6c(c1)c2c3c4c56	2.87% [at 3.63 µM] (inactive)	
CCN1CCN(C(=O)N[C@@H](C(=O)N[C@@H]2C(=O)N3[C@@H]2SC(C)(C)[C@H]3C(=O)O)c2ccccc2)C(=O)C1=O	3.32% (inactive)	
O=C(O)Cc1c(Cl)ccc(Cl)c1Cl	1.89% (inactive)	
CC(C)(O)c1ccc(C(C)(C)O)cc1	0.728% (inactive)	
NC(=O)CC[C@@H](N)C(=O)O	-6.83% (inactive)	
CCCCCC(CC)OC(=O)CCCOc1ccc(Cl)cc1Cl (centres undefined)	0.829% (inactive)	
O=C(O)/C=C(\CC(=O)O)C(=O)O	1.84% (inactive)	
C/C(=N\O)c1ccc(OCC(=O)N2CCCCC2)cc1		23.7 µM (active)
Cc1ccc(Br)cc1	-0.318% (inactive)	
C=CC(=O)OCCOCCOCC	-2.62% (inactive)	
CC(C)OCCO	-1.57% (inactive)	
N#Cc1ccccc1C#N	1% (inactive)	
COC(=O)N/N=C/c1c[n+]([O-])c2ccccc2[n+]1[O-]	3.02% (inactive)	
COCc1nnc(-c2ccc[n+]([O-])c2)n1-c1c(Cl)c(Cl)cc2[nH]c(=O)c(=O)[nH]c12	1.72% (inactive)	
NS(=O)(=O)c1cc2c(cc1C(F)(F)F)NCNS2(=O)=O	3.05% [at 39.1 µM] (inactive)	
